Measured values taken from ChEMBL document CHEMBL3988442, “University of Dundee, Small-Polar-MMV Screening Library” (2021).
The campaign covered roughly 48,000 compounds. About 13,000 (27%) showed an effect of 50% or more. Some of the results follow.

Test system: Wolbachia pipientis
Test: Anti-Wolbachia Cell-Based Screen
Format: functional
Design: scale not given: in the data most compounds retested in dose-response had high values
Conditions: 5 µM

Structure (SMILES) | Percent Effect [%]
CC(C)Cn1cc(NC(=O)c2cccc(N(C)C)c2)cn1 | -6.196
Cc1nccn1CCC1CCCCN1Cc1ccc(O)cc1Cl (centres undefined) | -13.87
Cc1cnn(CCNCCCOc2ccc(C#N)cc2)c1 | 4.876
CC(C(=O)NCCc1ccc2c(c1)OCCO2)n1cncn1 (centres undefined) | 104.6
N[C@@H](Cc1c[nH]cn1)C(=O)N1CCC(Oc2ccc(F)cc2)CC1 | 142.9
O=C(c1cscn1)N1C[C@@H]2C[C@@H](c3nnc(C4CC4)o3)O[C@@H]2C1 | -5.593
COCC1CN(Cc2cccnc2OC)Cc2cnn(C)c21 (centres undefined) | -15.02
C[C@@H]1CN(C(=O)C2(Cn3cccn3)CC2)CC[C@@]1(O)C1CC1 | 95.17
Cn1c2ncccc2c(=O)n1CC(=O)NCCc1c(F)cccc1F | 97.5
COc1c(C2CCCN2C(=O)c2sccc2C#N)c(C)nn1C (centres undefined) | -24.73
Cc1ccc(CN2CCc3ncnc(OC(C)C)c3CC2)s1.O=C(O)C(F)(F)F | -2.547
COCCN1CCCC2(CCN(c3nc(C)nc4c3CCC4)C2)C1=O (centres undefined) | -6.714
CCN1CC2(CC1=O)CN(Cc1cccs1)CCN(C(=O)C(C)C)C2 (centres undefined) | 9.795
CCc1cc(CN(C)C(=O)c2nnc(CN(C)C)o2)on1 | -21.92
O=C(C1=CCCC1)N1CC[C@]2(C[C@H](OCc3cccnc3)CO2)C1.O=C(O)C(F)(F)F | -2.821
Cn1ccc(NC(=O)CN2CCC(Oc3cnccn3)CC2)n1 | 107.4
CCNC(=O)[C@@H]1C[C@H](N)CN1c1cc(C(F)(F)F)nc(N(C)C)n1 | -10.07
O=C(NCc1ccccn1)Nc1cc(C(F)(F)F)c[nH]c1=O | 4.379
CN(C)C(=O)N1C[C@@H]2COC[C@]2(c2nnc(C3CC3)o2)C1 | 1.303
CO[C@@H]1CC[C@@H](NC(=O)c2ccc(OCCN3CCCC3)cc2)[C@H]1O | 109.4
CC(C)C(=O)N1CCN(C(=O)CCc2nnc(-c3ccccc3)o2)CC1 | -5.371
CS(=O)(=O)CCN1CC(c2ccccc2)(c2ccccc2)CCC1=O | -17.1
Cc1ccc(C(=O)Nc2nnc(C3CC3)s2)c(-n2cnnn2)c1C | 95.77
Cc1cc(C)n(CCCN(C)C(=O)CN2CC3(CCNCC3)OC2=O)n1 | -7.554
CCN1CCN(C(=O)CCC2CCN(C(=O)CCSC)CC2)CC1 | 1.019

Structure (SMILES) | Percent Effect [%]
O=C(c1ccncc1F)N1CCc2ncnc(N3CCOCC3)c2CC1 | 22.92
CC(=O)N(Cc1noc(C2CC2)n1)C1CCN(Cc2ccncc2)C1 (centres undefined) | 0.6841
CCOC(=O)[C@]12CCCN(Cc3nccs3)C[C@H]1CN(C(C)C)C2.O=C(O)C(F)(F)F.O=C(O)C(F)(F)F | -10.51
COc1cc(Cl)cc(CN2CCCC(N3CCOCC3)C2)c1OC (centres undefined) | 106.9
CCc1nc(CN2CCCN(C(=O)CCc3ccco3)CC2)cs1 | -5.985
Cc1nccc(N2CCC(=O)N(CC3CC3)C(C(C)C)C2)n1 (centres undefined) | -7.894
O=C(Cc1ccc2c(c1)CCC2)NCCNc1ncccn1 | 11.75
O=C(O)C(F)(F)F.O=C(O)C(F)(F)F.O[C@H]1CCN(Cc2ccoc2)[C@H]1Cc1cccnc1 | -11.6
O=C(CCCc1nc2ccccc2[nH]1)N1CCCC1c1ccccn1 (centres undefined) | -11.11
COCCN1CCO[C@@H]2CN(Cc3ccc(C)o3)C[C@@H]2C1.O=C(O)C(F)(F)F.O=C(O)C(F)(F)F | 4.147
COCCN1CCN(Cc2nccs2)[C@H]2CS(=O)(=O)C[C@H]21 | -12.76
CC(c1cc(O)nc(NC2CCCC2)n1)n1ncc2ccccc2c1=O (centres undefined) | 143.5
CC(C)(O)CSCCNCc1ccc(Cl)c2cccnc12 | 7.695
CC(C)c1ccccc1NC(=O)N1C[C@@H]2CC[C@H](C1)N(C)C2=O | -22.21
Cc1nc2c(C(=O)O)cccc2n1-c1ccc(C(=O)N2CCCC2)o1 | -15.07
O=C(c1cnn2c1OCCC2)N1CCN(C/C=C/c2ccccc2)CC1 | 8.023
Cc1ccnc(CC(C)N(C)c2cc(CN)nc(C)n2)c1 (centres undefined) | -4.516
CC(=O)c1ccc(OCC(C)O)cc1O (centres undefined) | 100.7
Cc1ccn2ncc(C(=O)N3CCCC(n4nc(C)nc4C)C3)c2n1 (centres undefined) | 0.3182
CCn1ccnc1CN1CCN(c2nc(C)cc(OC)n2)CC1 | -15.82
COCCCN(C)c1nc(-c2ccncc2)nc2c1CCN(C(C)=O)C2 | 7.228
CNc1oc(-c2ccc(S(=O)(=O)N(C)C)o2)nc1C#N | 100.4
CCc1nc(N)nc(NCCC(=O)NC2CCCCC2)c1C | 10.22
COc1cccc(C(=O)NS(=O)(=O)c2cccc(C#N)c2)c1 | 105.7
CCCc1nnc(N(C)CC2CCCN(CC)C2)o1 (centres undefined) | -14.65

Structure (SMILES) | Percent Effect [%]
CC(C)c1nccn1CC1CCCN1Cc1nc2ccccc2n1C (centres undefined) | -4.978
CO[C@H]1C[C@@H](O)C12CCN(CCCOc1ccc(C(N)=O)cc1)CC2 | 113.2
Cn1cc(NC(=O)NCc2ccsc2)ccc1=O | -5.862
Cc1cccc(CN2CCN(c3ncnc4[nH]ccc34)CC2CCO)n1 (centres undefined) | 6.168
Cc1occc1C(=O)N1CCC(C(O)c2ccc(F)cc2)CC1 (centres undefined) | -2.674
CC(NCc1cnn(C)c1)c1noc(-c2ccc(Cl)cc2)n1 (centres undefined) | 2.096
CCOC(=O)c1ccc(CNC(=O)c2ccc(Cl)cn2)o1 | -5.208
NS(=O)(=O)c1ccc(C(=O)N2CCCC2c2ccccc2)o1 (centres undefined) | 114.9
Cc1nc2c(c(=O)n1C)CN(C(=O)C1CCCN(C(=O)N(C)C)C1)C2 (centres undefined) | 1.11
CCn1nc(C)cc1C(=O)N1CC[C@H](OC)[C@H]2CN(CC3CC3)C[C@H]21.O=C(O)C(F)(F)F | 3.94
CCN1CCC2(CC1)CC(NC(=O)NC)c1cc(C)ccc12.O=C(O)C(F)(F)F (centres undefined) | -18.25
CN1CC(Nc2nc3c(cnn3-c3ccccc3)c(=O)[nH]2)CCC1=O (centres undefined) | 9.222
Cc1cccc(CN2CCC3(CC(C(=O)NCC(C)C)=NO3)C2)c1 (centres undefined) | 117.4
CC(NC(=O)Cn1ccnc1)c1ccc(OCC2CC2)c(F)c1 (centres undefined) | 47.59
CCn1cc2c(n1)C(COCC1CC1)CN(C(=O)c1ccsc1)C2 (centres undefined) | 2.501
O=C(CS(=O)(=O)Cc1cccc(Br)c1)Nc1cn[nH]c1 | 6.351
CN1C(=O)CCCC12CCCN(C(=O)c1cccc(C(F)(F)F)c1)C2 (centres undefined) | 112.4
Cc1ccc(OCc2nc(CNCC3CN(C)CCO3)cs2)cc1 (centres undefined) | 109.6
Cn1cc(C2COC3(CCN(C(=O)Cc4ccccc4)CC3)C2)cn1 (centres undefined) | 95.06
c1ccc(CCCn2ccnc2-c2cn(C3CCNCC3)nn2)nc1 | 103.3
COCC1CCN(CCOc2ccc(C#N)cc2OC)CC1 | -11.6
Cn1cncc1-c1nnc([C@H]2CCN(C3CCOCC3)C2)o1 | -2.913
Cn1cc(N2CCN(c3ccc(C#N)c(Cl)c3)CC2=O)cn1 | -30.5
CCOCC(=O)N1CC(=O)Nc2cc(Br)ccc21 | -5.264
N#Cc1ccccc1OCCN1CCn2c(nnc2C2CC2)C1 | -2.907

Structure (SMILES) | Percent Effect [%]
CC(C)N(CC(N)=O)CC(=O)N(C1=CCCCC1)C1CC1 | -0.3485
CC(C)c1nnc2n1CC(CNCc1ccncc1)CC2 (centres undefined) | -13.6
CC(=O)N1CCN(CCNc2ncc(Br)cc2C)CC1 | 3.175
CN(CCC(O)c1ccccc1)Cc1ccccc1C#N (centres undefined) | 111.8
CC(C)(C)c1cnc(CN2CCC(c3ccnn3CCO)CC2)o1 | -7.147
Cc1ccccc1-c1cncc(C2CCN(S(=O)(=O)N(C)C)CC2)n1 | 110.9
CCc1nccn1-c1cncc(C2CCCN2Cc2cccnc2)n1 (centres undefined) | -2.141
CC(C)C(=O)N1CCCC1c1nc(N(C)C)ncc1-c1ccc(Cl)cc1 (centres undefined) | 126.5
O=C(C1CCC1)N1C(CN2CCOCC2)[C@]2(O)CC[C@H]1CC2 (some centres undefined) | 92.68
COCCNC(=O)CN1CCCC1c1c(C)nn(C)c1Cl (centres undefined) | 87.98
CC(C)CN(Cc1nc2c(cnn2C)c(=O)[nH]1)C(C)C | -8.165
CSCCC(=O)NS(=O)(=O)c1ccc2c(c1)OCCO2 | 2.619
FC(F)c1nnc2ccc(N3CCC4(CCCCC4)C3)nn12 | -13.07
COCC1CN(C(=O)CC2Cc3ccccc3C2)Cc2c1cnn2C (centres undefined) | -1.669
Cc1ccc(CN2CCc3c(C(=O)N(C)C)nn(C)c3C2)s1.O=C(O)C(F)(F)F | -3.635
CC(C)n1nc(Cn2cccn2)c2c1CN(CC1CCOC1)C2.O=C(O)C(F)(F)F (centres undefined) | -1.747
CS(=O)(=O)NC[C@H]1Cn2c(-c3ccc(Cl)cc3)cnc2CO1 | -25.96
CC(=O)Nc1cccc(C(=O)Nc2cnc3n2CCCC3)c1 | -12.98
COCCN1CC[C@]2(CN(C(=O)c3ccc[nH]3)C[C@H]2C)C1=O | 91.74
CCn1cc2c(n1)C(COCC1CC1)CN(C(=O)c1ccco1)C2 (centres undefined) | 0.7054
O=C(c1ccccc1)N1CC(C(=O)N2CCOCC2)C2(CCOCC2)C1 (centres undefined) | -41.49
Cc1noc(C)c1CN1CCC2(CC1)CCN(C(=O)c1cscn1)C2.O=C(O)C(F)(F)F | -11.08
CC(=O)Nc1nc(C2CCN(C(C)C)CC2)cs1 | 119.6
Cn1c(Cn2ccnc2)nnc1C1CCN(C(=O)C2(C)CC2)CC1 | 6.343
